{
  "source": "PubChem BioAssay (NCI)",
  "note": "About 83,000 compounds went through this panel and 20% of them were active in at least one assay; those are over-represented in the sample as a whole.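 The test compound was applied at a single concentration to cells in 96-well plates for 48 hours, and percent growth was recorded.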 Active and inactive are the calls of the source. How the source made its calls: active means growth percent below 10; inactive means the rest.",
  "data": [
    {"system": "HL-60(TB) leukemia", "test": "NCI-60 one-dose screen, 48 h (100 = growth as untreated, 0 = no growth, -100 = all killed)", "conditions": "10 µM unless noted", "values": [
      {"smiles": "Cc1c2cnccc2c(C)c2c1c1cc(C(=O)O)ccc1n2C", "growth": "5.27% (active)"},
      {"smiles": "O=C1CC(c2ccccc2)Cc2nc3ccc(Cl)cc3cc21", "note": "(stereo not drawn)", "growth": "-20.7% (active)"},
      {"smiles": "CC1(C)CC[C@]2(CO)CC[C@]3(C)[C@H](CC[C@@H]4[C@@]5(C)CCCNC(C)(C)[C@@H]5CC[C@]43C)[C@H]2[C@H]1O", "growth": "57.8% (inactive)"},
      {"smiles": "CCOC(=O)C(=Cc1c(-c2ccccc2)[nH]c2ccccc12)C(=O)OCC", "growth": "-52% (active)"},
      {"smiles": "CCO/C=N/C1=C(C#N)C(c2ccc(F)cc2)c2sc3c(F)cccc3c2O1", "note": "(stereo not drawn)", "growth": "6.35% (active)"},
      {"smiles": "Cc1cc(O)c(C2=NN(c3ccc(S(N)(=O)=O)cc3)C(c3ccccc3Cl)C2)cc1Cl", "note": "(stereo not drawn)", "growth": "-30.2% (active)"},
      {"smiles": "C/C(=C(/c1ccccc1)c1ccc(N2C(=O)c3cccc4c(N5CCN(C)CC5)ccc(c34)C2=O)cc1)c1ccccc1", "growth": "99.3% (inactive)"},
      {"smiles": "C[C@@H]1C(=O)N(C[C@H](Cc2ccccc2)NC(=O)OCc2ccccc2)[C@]1(Cc1ccccc1)C(=O)OCc1ccccc1", "growth": "37.4% (inactive)"},
      {"smiles": "O=C(NO)c1ccc(CNc2cccc3nc(C4CC4)n(-c4ccccc4)c(=O)c23)cc1", "growth": "7.45% (active)"},
      {"smiles": "CC1=C(CCCOC(=O)NCCCl)C2=C(C)C3(CC3)[C@@](C)(O)C(=O)C2=C1", "growth": "44.7% (inactive)"},
      {"smiles": "CCOC(=O)c1c(Nc2nc3ccccc3s2)sc2c1CCC(=O)C2", "growth": "58.7% (inactive)"},
      {"smiles": "O=C(/C=C/c1ccc([N+](=O)[O-])cc1)c1ccccc1", "growth": "35.1% (inactive)"},
      {"smiles": "O=C1c2cccc(NCCN=Cc3ccccc3O)c2C(=O)c2c(NCCN=Cc3ccccc3O)cccc21", "growth": "31.6% (inactive)"}
    ]}
  ]
}
